{"source": "PubChem BioAssay AID588342", "about": "(National Center for Advancing Translational Sciences (NCATS), 2011)", "note": "Hit rate of the full screen: of about 360,000 compounds, about 25,000 (6.9%) were called active. Inconclusive results (about 9%) are left out. Shown is part of a subset that was picked to be rich in actives. Unmarked numbers belong to inactive results. Calls come from the whole dose curve; as a rule, active = well fitted inhibition curve with a large enough effect; inconclusive = small, poorly fitted or top-dose-only effect; inactive = flat fitted curve, though single readings scatter. Potency is the fitted concentration of half-maximal effect."}
{"target": "Luciferin 4-monooxygenase (Photinus pyralis) (UniProt P08659)", "sequence (P08659 whole entry, looked up)": "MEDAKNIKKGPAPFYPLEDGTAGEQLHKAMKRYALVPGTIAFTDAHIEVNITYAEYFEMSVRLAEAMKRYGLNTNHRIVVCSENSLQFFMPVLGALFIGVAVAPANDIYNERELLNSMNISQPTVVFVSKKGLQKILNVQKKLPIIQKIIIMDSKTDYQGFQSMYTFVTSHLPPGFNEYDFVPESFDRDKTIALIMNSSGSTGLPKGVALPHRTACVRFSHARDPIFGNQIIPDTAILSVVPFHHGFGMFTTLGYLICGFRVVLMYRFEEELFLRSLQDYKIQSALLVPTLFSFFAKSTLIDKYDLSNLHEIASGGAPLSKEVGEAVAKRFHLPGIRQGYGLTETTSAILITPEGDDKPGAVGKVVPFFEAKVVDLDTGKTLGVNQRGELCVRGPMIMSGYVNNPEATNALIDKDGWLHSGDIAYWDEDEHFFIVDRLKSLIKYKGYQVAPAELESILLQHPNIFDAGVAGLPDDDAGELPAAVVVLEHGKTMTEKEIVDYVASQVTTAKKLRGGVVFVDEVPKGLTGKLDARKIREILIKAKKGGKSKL", "test": "qHTS profiling assay for firefly luciferase inhibitor/activator using purifed enzyme and Km concentrations of substrates (counterscreen for miR-21 project); note: nearly all actives have a fitted effect of over 55% in size;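 for activity change, negative = inhibition: plate controls were vehicle for no effect and reference inhibitor for full effect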", "settings": "purified FLuc, luminescence inhibition; series mostly up to 57.5 µM; activity change, negative = inhibition: at the top concentration", "method_in_brief": "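Biochemical qHTS of compounds, final roughly 60 µM downward over six points, against 10 nM purified firefly luciferase using Km concentrations of substrates (10 uM D-luciferin, 10 uM ATP) in Tris acetate pH 7.5 buffer; luminescence output.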", "units": {"activity change, negative = inhibition": "%"}}
{"smiles": "COc1ccccc1NC(=O)C(C)OC(=O)CC1CCCC1", "note": "(stereo not drawn)", "activity change, negative = inhibition": 4.56}
{"smiles": "CCCCN(C(=O)C(CCSC)N1C(=O)c2ccccc2C1=O)c1c(N)n(CCC)c(=O)[nH]c1=O", "note": "(stereo not drawn)", "activity change, negative = inhibition": -0.596}
{"smiles": "COC(=O)c1ccc(Cn2c(SCC(=O)N(C)c3ccccc3)nc3ccccc32)cc1", "activity change, negative = inhibition": -16.2}
{"smiles": "O=C(CSc1nccn1-c1ccc(F)cc1)Nc1cccc2ccccc12", "activity change, negative = inhibition": -15.4}
{"smiles": "Cc1ccc(/C=N/NC(=O)c2cc3ccccc3cc2O)o1", "Potency": "9.53 µM (active)"}
{"smiles": "CCOC(=O)c1ccc(NC(=O)CSc2nc3c([nH]c4ccccc43)c(=O)n2C)cc1", "activity change, negative = inhibition": 2.26}
{"smiles": "Cc1ccccc1OCCC(=O)OCC(=O)NCCc1ccc(S(N)(=O)=O)cc1", "activity change, negative = inhibition": 0.732}
{"smiles": "Fc1ccc(CSc2nnc(-c3cc4c(s3)-c3ccccc3CC4)o2)cc1", "activity change, negative = inhibition": -1.05}
{"smiles": "O=C(Nc1cccc(C(=O)N2CCCC2)c1)c1ccccc1", "activity change, negative = inhibition": -2.48}
{"smiles": "Cc1cc(C(=O)COc2ccc(Br)cc2F)c(C)n1C1CC1", "Potency": "13.5 µM (active)"}
{"smiles": "Cc1cc(C)c(OCC(=O)N/N=C/c2ccco2)c(C)c1", "activity change, negative = inhibition": 4.89}
{"smiles": "Cc1c(C(=O)Nc2cccc(Cl)c2)oc2ccc(S(=O)(=O)N3CCOCC3)cc12", "activity change, negative = inhibition": 2.19}
{"smiles": "COc1cccc(CNCc2c(C(=O)O)n(Cc3ccc(C)cc3)c3cc(C)ccc23)c1OC", "activity change, negative = inhibition": -2.43}
{"smiles": "Nc1c(C(=O)O)cnn1-c1ccccc1", "activity change, negative = inhibition": -3.2}
{"smiles": "COc1ccc(/C=C/c2noc(-c3ccccc3OC(C)=O)n2)cc1", "Potency": "15.1 µM (active)"}
{"smiles": "Cc1ccccc1NC(=O)CSc1ccc2nnc(-c3ccccn3)n2n1", "activity change, negative = inhibition": -2.1}
{"smiles": "COc1ccc(-c2cc(C(=O)NCCCn3ccnc3)no2)cc1", "activity change, negative = inhibition": -16.1}
{"smiles": "Cc1ccc(NNC(=O)C2CCC2)cc1C", "activity change, negative = inhibition": -2.48}
{"smiles": "COc1ccc(Cl)cc1S(=O)(=O)N1CCC(c2ccncc2)CC1", "activity change, negative = inhibition": -1.34}
{"smiles": "COc1cc(NS(=O)(=O)c2ccc3c(c2)OCC(C(=O)N2CCCC2)O3)cc(OC)c1", "note": "(stereo not drawn)", "activity change, negative = inhibition": -13.5}
{"smiles": "Cc1c(C)c2ccc(OCC(=O)N3CCC(C(=O)O)CC3)c(C)c2oc1=O", "Potency": "23.9 µM (active)"}
{"smiles": "CC(=O)c1ccc(S(=O)(=O)Nc2ccc(-c3ccc4nncn4n3)cc2)cc1", "activity change, negative = inhibition": 6.25}
{"smiles": "O=C(c1ccccc1)N1CCC(CC2CC(c3ccc(Cl)cc3)=NO2)(C(=O)NCC2CCCCC2)CC1", "note": "(stereo not drawn)", "activity change, negative = inhibition": -0.0551}
{"smiles": "C=CCN(CC=C)C(=O)CN1C(=O)c2ccccc2C1=O", "activity change, negative = inhibition": -1.87}
{"smiles": "CCCCCOC(=O)c1ccc(N2C(=O)C3C4C=CC(C4)C3C2=O)cc1", "note": "(stereo not drawn)", "activity change, negative = inhibition": -15.4}
{"smiles": "COc1ccc(-n2ncc3c(N4CCCc5ccccc54)ncnc32)cc1", "Potency": "1.35 µM (active)"}
{"smiles": "Clc1ccc2nc(CSc3ccccc3)cn2c1", "Potency": "0.849 µM (active)"}
{"smiles": "CCOc1ccc(S(=O)(=O)NCCC(=O)NCC2CCCO2)cc1", "note": "(stereo not drawn)", "activity change, negative = inhibition": 2.24}
{"smiles": "COc1ccc(NS(=O)(=O)c2cccc(C(=O)NCCc3ccc(S(N)(=O)=O)cc3)c2)cc1", "activity change, negative = inhibition": 4.27}
{"smiles": "Cc1c(O)c(C)c2c(c1O)C(=O)C[C@@H](c1ccccc1)O2", "activity change, negative = inhibition": -0.7}
{"smiles": "O=C(/C=C/c1ccc(F)cc1)NCCNC(=O)/C=C/c1ccc(F)cc1", "activity change, negative = inhibition": 0.42}
{"smiles": "COC(=O)[C@@H](NC(=O)Nc1cc(Cl)ccc1C)C(C)C", "activity change, negative = inhibition": -4.44}
{"smiles": "Cc1ccc(CCNC(=O)c2nnc(Cc3cccc(F)c3)o2)cc1", "activity change, negative = inhibition": -1.77}
{"smiles": "O=C(Nc1nnc(C2CC2)s1)c1ccccn1", "Potency": "10.7 µM (active)"}
{"smiles": "O=C(NC(=S)Nc1ccc(Cl)cc1Cl)C1CC1", "Potency": "21.3 µM (active)"}
{"smiles": "CCCCn1c(N)c(N(CCC(C)C)C(=O)COC(=O)c2ccc(CC)cc2)c(=O)[nH]c1=O", "activity change, negative = inhibition": -0.0866}
{"smiles": "O=C(Nc1nc2c(s1)CCCC2)c1ccccc1F", "Potency": "0.338 µM (active)"}
{"smiles": "Cc1ccc(NC(=O)CSc2nc3c(c(=O)[nH]2)CN(Cc2ccc4c(c2)OCO4)CC3)cc1C", "activity change, negative = inhibition": -1.68}
{"smiles": "CC1=C(C(=O)Nc2ccccc2)C(c2ccc(C)cc2)n2nc(SCc3ccccc3C)nc2N1", "note": "(stereo not drawn)", "activity change, negative = inhibition": -0.97}
{"smiles": "O=C(Oc1ccc(-c2nc(-c3ccccn3)no2)cc1)c1ccccc1", "Potency": "0.301 µM (active)"}
{"smiles": "COc1ccc(SCc2cc(=O)c3ccc(C)c(C)c3[nH]2)cc1", "activity change, negative = inhibition": -9.1}
{"smiles": "Clc1ccc(-n2nnnc2-c2cnc(-c3ccccn3)nc2-c2cccs2)cc1", "activity change, negative = inhibition": -13.4}
{"smiles": "CNS(=O)(=O)c1cccc(C(=O)OCC(=O)N2c3ccccc3NC(=O)C2(C)C)c1", "activity change, negative = inhibition": 8.6}
{"smiles": "CCc1ccc(NC(=O)N2CCN(C(=O)c3nsc4ccccc34)CC2)cc1", "activity change, negative = inhibition": -10.4}
{"smiles": "CS(=O)(=O)c1ccc2nc(NC(=O)c3ccc(Cl)nc3)sc2c1", "Potency": "21.3 µM (active)"}
{"smiles": "COc1ccc2c(c1)c(N1CCCC1=O)c(C(=O)Nc1ccccc1C(F)(F)F)n2C", "activity change, negative = inhibition": -1.46}
{"smiles": "COc1cc(OC)cc(C(=O)NCC(=O)N2CCCCCCC2)c1", "activity change, negative = inhibition": 1.74}
{"smiles": "CCCCOC(=O)c1[nH]c(C)c(C(=O)OC)c1C", "Potency": "12 µM (active)"}
{"smiles": "COc1ccc(CCNCc2c(C(=O)O)c(C)n(Cc3cccc(C)c3)c2C)cc1OC", "activity change, negative = inhibition": -0.123}
{"smiles": "O=C(Nc1cccc(NC(=O)c2ccco2)c1)c1cnccn1", "activity change, negative = inhibition": -19.7}
{"smiles": "CCN(CC)CCNC(=O)CN1N=C(c2ccc(OC)cc2)CCC1=O", "activity change, negative = inhibition": 3.09}
{"smiles": "O=[N+]([O-])c1ccc(N/N=C2/CCCCC2c2ccccn2)c([N+](=O)[O-])c1", "note": "(stereo not drawn)", "activity change, negative = inhibition": -12.6}
{"smiles": "Cc1ccccc1-c1nc(CS(=O)(=O)CC(=O)Nc2cc(Cl)cc(Cl)c2)c(C)o1", "activity change, negative = inhibition": -16}
